From PubChem BioAssay (NCATS) come the findings set out here.

Where “and” joins values, the source holds several entries; their conditions need not be identical. Identical values can stand only once. A number with no mark means an inactive call. Inconclusive results are not listed. Calls of active or inactive are those of the source. Unless noted, calls come from the whole dose curve; as a rule, active = well fitted curve in the direction sought with a large enough effect; inconclusive = small, poorly fitted or top-dose-only effect, or another doubt; inactive = no such curve, though single readings can be large; an effect the other way counts as inactive or inconclusive.

A short description of assay [1]: Cellular Toxicity (caspase-3) HepG2 (AID 654).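 Note: cells exposed to compound for 16 hours before reading; 0% = DMSO alone and 100% = caspase signal from 100 µM tamoxifen.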 The essentials: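 Luminescent Caspase-Glo 3/7 readout after 16 hr compound exposure of human hepatocellular carcinoma HepG2 cells at 37 °C; qHTS concentration-response, normalized DMSO = 0%, 100 uM tamoxifen = 100%; AC50 by standard Hill equation.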
A short description of assay [2]: Cellular Toxicity (caspase-3) Jurkat (AID 655).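 Note: cells exposed to compound for 16 h at 37 °C before reading.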 As to conditions: Jurkat caspase-3 activation, luminescence, DMSO = 0%, tamoxifen = 100%; at 92.2 µM (top of the series). In short, it runs like this:
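Luminescent Caspase-Glo 3/7 read-out (20 min, room temperature) after 16 h compound treatment at 37 C of 5000 Jurkat cells per well. AC50 derived by Hill-equation fitting, scaled between DMSO basal and 100 uM tamoxifen stimulation.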

A short description of assay [3]: Cellular Toxicity (caspase-3) HUV-EC-C (AID 656). In short, it runs like this:
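Luminescent Caspase-Glo 3/7 readout after 16 h, 37 °C compound exposure of HUV-EC-C endothelial cells, 1000 per well, complete medium. AC50 derived by Hill fitting, with DMSO as baseline and 100 uM tamoxifen as full activation.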

A short description of assay [4]: Cellular Toxicity (caspase-3) SHSY5Y (AID 657). In short, it runs like this:
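Luminescent Caspase-Glo 3/7 read-out, 1 hr room temperature, follows 16 hours of compound treatment of SH-SY5Y cells at 37 °C. Normalization: DMSO basal, 10 uM staurosporine as 100%; AC50 values from Hill-equation concentration-response fits.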

Assay [5] is described as follows: Cellular Toxicity (caspase-3) BJ (AID 658).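 Note: 0% = DMSO basal and 100% = 10 µM staurosporine.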 In short, it runs like this:
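qHTS, BJ fibroblasts, 1000 cells/well; 5 hr preincubation, 16 hr compound, 37 °C; Caspase-Glo 3/7 reagent, 1 hr RT; luminescence. DMSO = 0%, 10 uM staurosporine = 100%. Hill-equation AC50.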

Assay [6] can be described thus: Cellular Toxicity (caspase-3) MRC-5 (AID 659).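 Note: 0% = DMSO basal and 100% = 10 µM staurosporine.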 The essentials:
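MRC-5 fibroblasts, 1500/well; 16 h cpd, 37 °C; Caspase-Glo 3/7, 1 h RT; lumi read. Norm: DMSO = 0%, 10 uM staurosporine = 100%. Hill-fit AC50 from qHTS conc-response.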

A short description of assay [7]: Cellular Toxicity (caspase-3) Mesangial (AID 660).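 Note: combined caspase 3 and 7 activity read by Caspase-Glo luminescence; cells exposed to compound for 16 h before the caspase read.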 The essentials: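 Luminescent Caspase-Glo 3/7 readout (aminoluciferin substrate cleavage, 20 min RT) after 16 h compound exposure at 37 °C of normal human mesangial cells. Signal increase normalized between DMSO basal and 100 uM tamoxifen; Hill-equation AC50.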
The nature of assay [8]: Cellular Toxicity (caspase-3) SK-N-SH (AID 661).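 Note: 0% = DMSO basal and 100% = 10 µM staurosporine.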 In short, it runs like this:
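Luminescent Caspase-Glo 3/7 read-out after 16 hr compound exposure of SK-N-SH neuroblastoma cells at 37 °C. Signal increase normalized to DMSO (basal) and 10 uM staurosporine (100%); AC50 from Hill equation fits of qHTS concentration-response data.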

Assay [9] in a line: Cellular Toxicity (caspase-3) H-4-II-E (AID 663). In short, it runs like this:
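H-4-II-E rat hepatoma, 1500 cells/well, 5 hr settle at 37 °C; compound 16 hr, 37 °C, complete medium; Caspase-Glo 3/7, 20 min RT; luminescence. DMSO = 0%, 100 uM tamoxifen = 100%; Hill-equation AC50.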

Assay [10] is described as follows: Cellular Toxicity (caspase-3) NIH 3T3 (AID 666).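 Note: 0% = DMSO basal and 100% = 100 µM tamoxifen stimulation.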 The essentials: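 NIH 3T3, 1000 cells/well, 5 hr settle then 16 hr compound at 37°C; Caspase-Glo 3/7, 20 min RT, luminescence. DMSO = basal, 100 uM tamoxifen = 100%. Hill-equation AC50, qHTS.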
Assay [11] in a line: Cellular Toxicity (caspase-3) Renal Proximal Tubule (AID 667).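 Note: cells exposed to compound for 16 hours at 37 °C before detection; 0% = DMSO basal and 100% = 10 µM staurosporine.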 As to conditions: renal proximal tubule cells; at 91.7 µM (top of the series), primary cells freshly taken from rat, solvent-only wells 0%, staurosporine 100% unless noted. The essentials:
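Caspase 3/7 activation measured by luminescent aminoluciferin release in primary rat proximal tubule cells after 16 hr compound exposure at 37 °C. AC50 from Hill-fitted concentration-response, scaled between DMSO and 10 uM staurosporine.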

A short description of assay [12]: Cell Viability - LYMP2-001 (AID 921).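 Note: 0% = DMSO only and full inhibition = tetraoctylammonium bromide control wells; nearly all actives have a fitted effect of over 70% in size.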 The essentials: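 Cellular ATP loss read by luciferase luminescence after 24 h compound exposure at 37 C in complete medium. LYMP2-001 lymphoblastoid cells, 2500/well; qHTS concentration-response data fitted with Hill equation for AC50.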
Assay [13] can be described thus: MultiTox-Fluor Cytotoxicity Assay - LYMP1-001 - Dead Cells (AID 946).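 Note: 0% = DMSO and 100% = tetraoctylammonium bromide.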 In short, it runs like this:
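In this qHTS, 15 uM tetraoctylammonium bromide defined 100% and DMSO defined basal activity. Lymphoblastoid cells (LYMP1-001, 2500 per well) received compound for 16 hr at 37 C before a fluorogenic dead-cell substrate readout at 485/520 nm.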

The nature of assay [14]: Cell Viability - LYMP1-002 - Assay at 16 hr (AID 948).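 Note: 0% = DMSO alone and full effect = 92 µM tetraoctylammonium bromide.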 The essentials: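 ATP luminescence (CellTiter-Glo) was measured after 16 hr compound exposure at 37 C of 2500 lymphoblastoid LYMP1-002 cells per well. Concentration-response curves were fitted with the Hill equation to give AC50.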
The nature of assay [15]: MultiTox-Fluor Cytotoxicity Assay - LYMP1-002 - Live Cells (AID 955). Note: % is set by controls: 0 for no effect and ±100 for the full control effect. In short, it runs like this: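 LYMP1-002 lymphoblastoid cells; 2500 cells/well; 16 hr compound exposure, 37 C; MultiTox-Fluor reagent 60 min RT; live-cell fluorescence Ex/Em=405/510; qHTS concentration-response, Hill-equation AC50; tetraoctylammonium bromide positive control.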
Assay [16] can be described thus: qHTS assay for small molecule agonists of the antioxidant response element (ARE) signaling pathway measured by Nrf2-dependant transcriptional activity (AID 720636; active = well fitted curve in the direction sought with a large enough effect in the repeat runs; an effect the other way counts as inactive or inconclusive;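 note: HepG2 cells with an ARE-driven luciferase reporter; % of control where 0% means no effect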). In short, it runs like this:
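First, ARE-luc HepG2 cells attached for 6 hr at 37 C in 1% dialyzed FBS medium. Next, compound or DMSO was added and incubated 16 hr. Finally, ONE-Glo reagent was added and luminescence measured after 30 min.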
(qHTS replaces the single test concentration by a dilution series.)

Assay [17] is described as follows: qHTS assay for small molecule agonists of the antioxidant response element (ARE) signaling pathway measured by Nrf2-dependant transcriptional activity - cell viability counter screen (AID 720653; active = well fitted curve in the direction sought with a large enough effect in the repeat runs; an effect the other way counts as inactive or inconclusive; note: % is set by controls: 0 for no effect and ±100 for the full control effect). As to conditions: ARE-bla HepG2 viability, CellTiter-Glo ATP luminescence, 16 h; active compounds read low. The essentials:
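ARE-bla HepG2 cells treated with compounds for 16 h at 37C; this counter screen measures viability as intracellular ATP by CellTiter-Glo luminescence after 30 min at room temperature.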

Assay [18] in a line: qHTS assay for cell viability of HEK293 cells (AID 743288). Note: % is set by controls: 0 for no effect and ±100 for the full control effect; nearly all actives have a fitted effect of over 50% in size. As to conditions: ATP luminescence (CellTiter-Glo), 18 h; max response: active compounds read low. The essentials: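 Readout is luciferase-coupled ATP content (CellTiter-Glo luminescence, 30 min room temperature) as a measure of metabolically competent cells. Parental HEK293 cells were plated 5 h or more before compound addition, then treated 18 h at 37 C.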

Assay [19] is described as follows: qHTS assay for cell viability of the p53RE-bla HCT-116 cell line (AID 743292). Note: % is set by controls: 0 for no effect and ±100 for the full control effect; nearly all actives have a fitted effect of over 55% in size. The essentials:
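Quantitative high-throughput format: compounds in DMSO were pinned onto p53RE-bla HCT-116 cells (4,000/well) and incubated 16 h at 37 C. Total intracellular ATP, read by CellTiter-Glo luminescence, reflects viable cell number.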

Assay [20] is described as follows: qHTS assay for small molecule activators of the human pregnane X receptor (PXR) signaling pathway (AID 720659; call rule not given here; note: 0% is about no effect).

`C=CCc1ccc2c(c1)OCO2`: the outcome in assay [1], in assay [3], in assay [4], in assay [5], in assay [6] and in assay [7] was inactive. Further, the outcome in assay [8], in assay [9], in assay [10], in assay [15], in assay [16] and in assay [20] was inactive. Besides, the caspase-3 activation in assay [2] was 1.31%; in assay [11] it was -2.37% [at 91.7 µM]. The Potency result in assay [12], in assay [13], in assay [14] and in assay [19] was “inactive” each time. The figures for the max response in assay [17] and in assay [18] were -4.7% and -8.48%, respectively.

Regarding `c1ccc(N=Nc2ccccc2)cc1`, the molecule was classed as inactive in assay [1], in [3], in assay [4], in assay [5], in [6] and in assay [7]. The outcome in assay [8], in assay [9], in assay [10], in assay [15], in assay [16] and in [20] was inactive. Moreover, the caspase-3 activation was 92% (active) in [2] and 1.95% in assay [11]. Moreover, the Potency result in assay [12], in [13], in assay [14] and in [19] was “inactive” in each case. In addition, the max response in assay [17] was -6.06% and -16.5%; in [18] it was 1.24% and -11.6%.
